Source: PubChem BioAssay
CIT2-GFP yeast – modulators of TOR pathway CIT2-GFP in S. cerevisiae. S. cerevisiae CIT2-GFP strain, flow cytometry, 3 h; 100 means same as DMSO wells. GFP response vs DMSO, % at 10 µM. 0.065% of 320,000 active;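 active = GFP response relative to DMSO above a set limit, near the screen mean plus 3 SD, cut at about 150% in these data; inconclusive = Fewer than 70 cells measured for a yeast strain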;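 note: ratio of well median GFP fluorescence to mean of DMSO wells on the plate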
LAP4 TOR yeast – yeast TOR pathway LAP4-GFP modulation. S. cerevisiae LAP4-GFP multiplex, flow cytometry GFP, 3 h; median GFP as percent of DMSO wells. GFP response vs DMSO, % at 10 µM. 0.34% of 320,000 active. AID 2023;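 active = GFP response vs DMSO above a set limit, about the screen mean plus 3 SD, cut at about 150% in these data; inconclusive = under 70 cell events counted for the yeast strain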
MEP2 TOR yeast – yeast TOR pathway MEP2-GFP modulation | AID 2016 | 0.51% of 330,000 active | S. cerevisiae MEP2-GFP strain, flow cytometry GFP, 3 h; 100% = DMSO control level | GFP response vs DMSO, % at 10 µM;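 active = GFP response versus DMSO above a set limit, roughly screen mean plus 3 SD, cut at about 180% in these data; inconclusive = fewer than 70 cells counted for a yeast strain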;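 note: median GFP fluorescence of the barcode-gated MEP2-GFP cells per well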
AGP1 TOR yeast – alters AGP1-GFP fluorescence in TOR pathway yeast screen. 0.02% of 320,000 active. S. cerevisiae AGP1-GFP multiplex flow cytometry, 3 h; GFP as percent of DMSO wells. GFP response vs DMSO, % at 10 µM;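 active = GFP response relative to DMSO above a set limit, near screen average plus 3 SD, cut at about 150% in these data; inconclusive = fewer than 70 cells counted for the yeast strain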;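 note: median GFP channel fluorescence of the gated AGP1 strain per well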
RPL19A TOR yeast – modulators of TOR pathway RPL19A-GFP in S. cerevisiae; S. cerevisiae RPL19A-GFP strain, flow cytometry, 3 h; hits give low values; 0.3% of 330,000 active; percent response vs DMSO, % at 10 µM;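 active = percent response vs DMSO below 50%; inconclusive = fewer than 70 events counted for the yeast strain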;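 note: median channel GFP fluorescence of the barcoded RPL19A-GFP strain; ratio of sample median GFP to plate DMSO average so 100% = DMSO; lower means less RPL19A-GFP as with rapamycin TOR inhibition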
* = called active by the depositor; ? = inconclusive; / = no result given; + = active, no number; ! = not confirmed by another sample; [ ] = dose if it differs, or a comment. Most compounds without a hit are left out; they make up all but 0.93% or so of the library.

SMILES	CIT2-GFP yeast	LAP4 TOR yeast	MEP2 TOR yeast	AGP1 TOR yeast	RPL19A TOR yeast
CCCn1c(=N)c(C#N)cc2c(=O)n3cccc(C)c3nc21	94.7	102.4	107.4	102.0	97.2
COC(=O)c1ccc(CO/N=C/c2ccc(OC)cc2OC)cc1	?	76.2	216.9*[may fluoresce violet]	16.8	65.2
O=C(O)c1ccc(N/N=C/c2c(F)cccc2Cl)cc1	76.0	154.0*	100.8	81.4	101.7
Cn1c(=O)c2ccccc2n(Cc2ccccc2F)c1=O	100.3	100.2	99.5	98.0	98.1
CN1CCN(C(c2ccc(C(F)(F)F)cc2)c2cc(Cl)c3cccnc3c2O)CC1 (stereo unspecified)	?	202.1*[may fluoresce violet]	161.8	?	56.6
Cc1cccc(NC2=C(C#N)C(=O)NC3(CCCC3)S2)c1	107.5	92.4	108.4	99.2	104.9
COc1cc(C2CC(c3cccnc3)=NN2c2ccc(F)cc2)cc(OC)c1OC (stereo unspecified)	158.7*	119.9	150.7	101.5	111.9
Cc1ccc([N+](=O)[O-])cc1NC(=O)CN(C(=O)c1ccc(Cl)cc1)C1CCCCC1	92.8	99.2	94.5	90.6	92.5
O=C(NCc1cccnc1)c1cnc2n(c1=O)CCS2	164.3*	187.7*	249.6*	113.8	104.4
CCOc1ccc(S(=O)(=O)n2ccnc2C)cc1	108.2	106.3	111.3	152.7*	110.0
CCCc1cc(N2CCOCC2)n2nc(C)c(-c3ccccc3)c2n1	98.8	99.1	109.0	94.1	102.8
COc1cc2c(C(F)(F)F)c(-c3ccc(C#N)cc3)oc(=O)c2cc1OC	104.1	111.0	104.9	116.0	108.5
Nc1ccc2oc(=O)c3ccccc3c2c1	?	71.3	230.9*[may fluoresce violet]	?	33.5*[may fluoresce violet]
CC(NC(=O)/C(C#N)=C/c1ccc([N+](=O)[O-])o1)c1ccccc1 (stereo unspecified)	?	894.7*[may fluoresce violet]	+[may fluoresce violet]	149.7	203.0
CCCS(=O)(=O)Nc1cccc(-c2ccc3nnc(C)n3n2)c1	96.3	74.5	99.7	98.6	92.9
CCN1/C(=C/c2ccc3cccc(C)c3[n+]2CC)Sc2ccccc21	+[may fluoresce green]	+[may fluoresce green]	+[may fluoresce green]	353.2*[may fluoresce green]	359.2
COc1ccccc1Oc1coc2c(CN3CCN(C)CC3)c(O)ccc2c1=O	?	88.8	224.9*[may fluoresce violet]	?	63.1
C/C=C(\C)CN1CCC(n2nccc2NC(=O)CCc2ccccc2)CC1	98.1	91.0	98.3	101.7	106.0
OCC[C@H]1C[C@@H](O)[C@H](O)[C@]2(CCc3ccccc3CO2)O1	75.7	128.0	86.8	75.4	97.8
COC(=O)C1=C(C(=O)OC)[C@@H]2N(Cc3ccccc3)c3ccccc3[C@@]23C[C@@H](C(=O)OC)N=C3N1	93.6	105.5	97.3	99.2	109.5
CCOc1ccc(NC(=O)C2CCCN(c3c(CC)c(C)nc4ncnn34)C2)cc1 (stereo unspecified)	?	78.7	214.2*[may fluoresce violet]	15.1	50.8
CC1CCC(NC(=O)CC(C)(C)Cc2nc3ccccc3c(=O)[nH]2)CC1 (stereo unspecified)	108.4	98.6	100.0	106.4	102.2
CCCN1C(=O)c2cc(C(=O)Nc3ccc(OC)c(OC)c3)ccc2C1Nc1ccc(OC)c(OC)c1 (stereo unspecified)	108.0	92.0	125.4	106.1	121.6
Cc1nnc(OCc2nc3ccccc3n2C)c2ccccc12	83.5	98.8	217.3*	72.7	55.6
S=c1[nH]nc(-c2ccccc2)n1/N=C/C=C/c1ccco1	96.3	96.4	98.6	88.2	95.8
SMILES	CIT2-GFP yeast	LAP4 TOR yeast	MEP2 TOR yeast	AGP1 TOR yeast	RPL19A TOR yeast
Cc1cc(NC(=O)CSc2nnnn2-c2cc(Cl)ccc2C)no1	102.1	103.9	98.3	101.5	98.6
COc1cc2c(-c3ccc4cc[nH]c4c3)c(-c3ccsc3)oc(=O)c2cc1OC	99.6	104.7	98.0	96.7	99.5
O=C(CSc1cccc[n+]1[O-])CSc1cccc[n+]1[O-]	78.1	159.1*	102.9	98.7	93.9
O=C(CSc1ccc(Cl)cc1)Nc1cccc(-c2nc3ccccc3[nH]2)c1	103.9	113.1	188.2*	98.4	100.6
Cc1ccc(Nc2c(-c3ccccn3)nc3cc(C)ccn23)cc1	95.2	139.6	96.7	75.0	93.0
Cc1nc(SC(C)C(=O)Nc2c(C)n(C)n(-c3ccccc3)c2=O)nc(C)c1C (stereo unspecified)	85.8	90.9	96.7	93.0	92.9
O=[N+]([O-])c1cc(/C=N\Nc2ccccn2)ccc1Cl	95.6	80.0	102.8	98.1	105.7
O=C(C1=C(O)C(=O)N(CCN2CCOCC2)C1c1cccc(Br)c1)c1cc2ccccc2o1 (stereo unspecified)	86.3	103.3	101.5	98.3	96.5
Fc1ccccc1-c1nc(NCCCN2CCOCC2)c2ccccc2n1	102.6	111.0	207.6*	97.8	101.6
CC(=O)Oc1ccc(-c2nc(-c3cccnc3)no2)cc1	?	85.9	226.6*[may fluoresce violet]	21.4	72.2
CCNC(=S)NNC(=O)c1ccc(S(=O)(=O)NCc2ccco2)cc1	107.8	91.7	106.1	100.8	99.3
Nc1c(C(=O)OCC2CCCO2)c2nc3ccccc3nc2n1-c1ccc2c(c1)OCCO2 (stereo unspecified)	106.5	98.6	99.5	98.8	96.8
CCOc1ccc2noc3c2c1C(=O)c1ccccc1-3	121.2	246.9*	163.1	103.2	92.2
CCc1cc(Br)ccc1NC(=S)NCCc1ccccc1	86.7	80.6	100.0	86.1	112.6
CC(NC(=O)c1cccc(N2CCCC2=O)c1)c1ccc2c(c1)OCCO2 (stereo unspecified)	?	74.3	354.1*[may fluoresce violet]	?	29.7*[may fluoresce violet]
CC/C(=C\c1oc2cc3ccccc3cc2[n+]1CC)Nc1ccccc1	?	256.7*[may fluoresce violet]	629.4*[may fluoresce violet]	43.3	81.7
CSc1cccc(NC(=S)Nc2ccc(F)cc2)c1	/	/	575.8*[may fluoresce violet]	/	55.9
O=C(c1ccccc1Cl)N1CCC(N2CCC(C(=O)N3CCCC3)CC2)CC1	93.0	85.1	97.6	95.8	97.1
CC(C)CN(CC(C)C)C(=O)CN1C(=O)NC2(CCc3ccccc3C2)C1=O (stereo unspecified)	103.2	93.5	107.1	97.8	104.1
CN(CC(=O)Nc1ccc2c(c1)OCO2)S(=O)(=O)c1cccs1	?	73.7	302.4*[may fluoresce violet]	?	44.7*[may fluoresce violet]
Cc1cc(C)n2nc(C(=O)NC(c3ccccc3)c3ccccc3)nc2n1	112.0	133.3	180.3*	111.0	104.4
COc1ccc(/C=N/NC(=O)C2(O)c3ccccc3-c3ccccc32)cc1	105.1	98.4	98.6	100.8	102.4
O=C(CCC(=O)N1CCCc2ccccc21)N1CCN(S(=O)(=O)c2ccccc2)CC1	102.1	99.4	103.5	104.2	98.2
C(=N\Nc1nc2ccccc2[nH]1)/c1ccccc1	101.4	102.1	102.3	105.3	101.5
O=C(COc1ccccc1)N(Cc1cccc(F)c1)C1CCS(=O)(=O)C1 (stereo unspecified)	?	85.6	138.7	15.6	44.5*[may fluoresce violet]
CC(=O)Nc1ccc(NC(=O)CCCn2cnc3ccccc3c2=O)cc1	?	84.2	242.3*[may fluoresce violet]	16.2	96.5
COc1ccc(Br)cc1/C=N/NC(=O)Cn1nnnc1N	83.7	335.9*	122.0	46.2	85.2
COc1cc(C(=O)NCCC(=O)NC2CCCc3ccccc32)cc(OC)c1OC (stereo unspecified)	105.0	99.6	96.4	100.7	99.6
